Sampled rows, rich in hits. Any-hit rate of the full collection: about 15%.
DT40 TDP1 no CPT = qHTS for Inhibitors of human tyrosyl-DNA phosphodiesterase 1 (TDP1): qHTS in cells in absence of CPT. AID 686978, 2013. 420,000 tested, 15% active. DT40 Tdp1-/- hTDP1 cells, no CPT, ATP luminescence, 48 h. Potency, µM (titrated, usually from 46.2 µM), for the others: at the highest dose activity change, negative = growth inhibition, usual class: inhibitors; also: nearly all actives have a fitted effect of over 55% in size
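No-CPT arm: Tdp1-/-;hTDP1 DT40 cells (400/well) plus compounds, incubated ≥48 hr at 37 °C. Readout CellTiter-Glo luminescence.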
Gal4-VP16 FLuc = Gal4-VP16 reporter inhibition counter-screen | Potency, µM (titrated, usually from 53.6 µM), inactives show top-dose activity, negative = inhibition, hits mostly inhibitors | 310,000 tested, 3.5% active | Drosophila S2 Gal4-VP16 UAS-luciferase, luminescence, 20 h;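 also: Gal4-VP16 expression switched on by copper sulfate through the metallothionein promoter; nearly all actives have a fitted effect of over 50% in size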
RORgamma inh = ROR gamma (mouse) transcription inhibition; 310,000 tested, 5.4% active; Drosophila S2 Gal4-RORgamma UAS-luciferase reporter, 20 h; P51450; Potency, µM (highest dose often 53.6 µM), without a hit: at the highest dose activity change, negative = inhibition, hits mostly inhibitors; also: nearly all actives have a fitted effect of over 60% in size
Target sequence (P51450 whole entry, looked up, the tested form may be a part): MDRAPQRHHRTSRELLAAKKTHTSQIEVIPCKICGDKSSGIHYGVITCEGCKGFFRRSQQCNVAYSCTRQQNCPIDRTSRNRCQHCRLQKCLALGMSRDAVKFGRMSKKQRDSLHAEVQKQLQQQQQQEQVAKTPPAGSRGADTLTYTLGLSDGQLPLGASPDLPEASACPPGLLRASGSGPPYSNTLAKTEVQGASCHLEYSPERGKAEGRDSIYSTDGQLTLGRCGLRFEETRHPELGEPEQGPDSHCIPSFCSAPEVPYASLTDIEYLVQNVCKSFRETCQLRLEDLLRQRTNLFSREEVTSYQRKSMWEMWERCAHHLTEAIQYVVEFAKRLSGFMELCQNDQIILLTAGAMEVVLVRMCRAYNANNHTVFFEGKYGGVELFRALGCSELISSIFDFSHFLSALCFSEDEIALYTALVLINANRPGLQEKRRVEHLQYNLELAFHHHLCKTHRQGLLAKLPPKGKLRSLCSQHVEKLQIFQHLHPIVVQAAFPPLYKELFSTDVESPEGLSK
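Luciferase reporter read in Schneider cells carrying Gal4-RORγ (mouse) and UAS-Photinus luciferase; cells given compound 1 h before 700 uM copper sulfate induction, then incubated 20 h at ambient temperature.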
ELG1 DNA repair = blocks ELG1-dependent DNA repair in HEK293T cells | HEK293T ELG1-luciferase reporter, luminescence, 16 h; DNA damage induced by 5-fluorouridine | 330,000 tested, 2.3% active | AID 504467 | Potency, µM (highest dose often 46.1 µM), without a hit: top-dose activity change, negative = inhibition, usual class: inhibitors; also: nearly all actives have a fitted effect of over 55% in size
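Cells (2,000 per well) received 5-fluorouridine plus test compound or DMSO and were incubated 16 hr at 37 °C, 5% CO2. Luciferase activity was read by luminescence 30 min after ONE-Glo addition; signal suppression marked inhibition of damage-induced ELG1 function.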
TDP1 cell CPT = growth inhibition of DT40 Tdp1-/-;hTDP1 cells with camptothecin (screen for TDP1 inhibitors); AID 686979; 420,000 tested, 12% active; Potency, µM (top dose mostly 46.2 µM), for the others: top-dose activity change, negative = growth inhibition, hits mostly inhibitors; chicken DT40 Tdp1-/-;hTDP1 cells + 20 nM CPT, ATP luminescence, 48 h; also: nearly all actives have a fitted effect of over 55% in size
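Chicken DT40 Tdp1-/- cells complemented with human TDP1, 400 cells/well, exposed to compounds plus 20 nM camptothecin for at least 48 h at 37 C; viability read as ATP content by CellTiter-Glo luminescence.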
12-LOX inh = blocks human arachidonate 12S-lipoxygenase | purified 12hLO, xylenol orange hydroperoxide absorbance | 580,000 tested, 1.1% active | AID 1671190 | P18054 | Potency, µM (series often up to 108 µM), inactives show at the highest dose activity change, negative = inhibition, usual class: inhibitors
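Purified human 12hLO (150 nM final) in 25 mM Hepes, 0.01% Triton X-100, pH 7.0 was preincubated 15 min at room temperature with compound. Then 40 uM arachidonic acid was added, 30 min. Hydroperoxide was read by Fe-XO absorbance ratio 573/405 nm.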
Numbers without * were called inactive; ? = inconclusive; / = no result shown; [ ] = remark or other dose. Calls follow the shape of the dose curve; as a rule, active = well fitted curve in the direction sought with a large enough effect; inconclusive = small, poorly fitted or top-dose-only effect, or another doubt; inactive = no such curve, though single readings can be large; an effect the other way counts as inactive or inconclusive. % is scaled to controls: 0 for no effect and ±100 for the full control effect; potency is read from the fitted curve at half-maximal effect.

SMILES | DT40 TDP1 no CPT | Gal4-VP16 FLuc | RORgamma inh | ELG1 DNA repair | TDP1 cell CPT | 12-LOX inh
COc1ccccc1NC(=O)CSc1nccn1Cc1ccc(F)cc1 | ? | -7.7% | 10.1% | 8.0% | ? | -16.3%
Cc1[nH]c(SC(C)C(=O)Nc2cccc(S(=O)(=O)N3CCCCC3)c2)nc1Cc1ccccc1 (configuration not stated) | / | / | / | / | / | 2.7%
Cc1cccc(NC(=S)NC2CCCC2)n1 | ? | 2.82µM* | 0.355µM* | ? | ? | 44.7µM*
COC(=O)[C@]1(CC(C)C)N[C@H](c2ccc(-c3ccc4c(c3)OCO4)cc2)[C@@H]2C(=O)N(C)C(=O)[C@@H]21 | ? | / | / | 5.2% | ? | -30.8%
C=CCNC(=O)c1coc(COc2ccc3c(c2)C(c2cccc(C)c2)N(C(=O)C2CC2)CC3)n1 (configuration not stated) | / | / | / | / | / | 2.2%
CNC(=S)NNC(=O)c1ccc(C)s1 | / | / | / | / | / | 24.0%
Cc1ccc(-c2ccc3nnc(CNC(=O)c4ccccc4)n3n2)cc1C | / | / | / | / | / | 21.3%
COCCn1c(SCC(=O)Nc2ccc(Cl)c(S(=O)(=O)N(C)C)c2)nc2ccccc21 | 16.4µM* | -10.4% | 0.8% | 18.4µM* | ? | 3.7%
O=C(NCC1CC1)c1cc(C2CC2)nc2onc(C3CCCNC3)c12 (configuration not stated) | / | / | / | / | / | 14.7%
O=C(NC(=S)Nc1cccc2ncccc12)c1ccco1 | -1.1% | -1.4% | ? | -12.7% | -10.5% | 3.3%
CCc1nc2ccc(C(=O)NCCCN3CCN(c4ccc(F)cc4)CC3)cc2nc1CC | ? | -1.2% | 1.3% | ? | ? | -1.5%
CC(=O)C(N=Nc1ccccc1)(Sc1nnc(-c2ccccc2)n1-c1ccccc1)C(C)=O | 16.4µM* | 10.1% | -35.6% | -14.4% | ? | 0.0%
O=C(NC(=S)N(Cc1ccccc1)Cc1ccccc1)c1ccccc1F | ? | 0.708µM* | 0.251µM* | ? | ? | -0.8%
Cc1ccccc1CN1C(=O)C(O)(CC(=O)c2cccc(Br)c2)c2ccccc21 (configuration not stated) | 5.17µM* | / | / | / | -81.3% | -5.5%
CCOc1cc(NC(=S)Nc2cccc(C)c2)c(OCC)cc1NC(=O)CC(C)C | -29.6% | 20µM* | 6.31µM* | ? | ? | ?
COc1ccc(C(=O)CC(=O)c2ccc(OC)cc2)cc1 | -11.9% | 17.8µM* | 12.6µM* | ? | 1.8% | 10.5%
O=c1[nH]cnc2nc(-c3ccccc3)c(-c3ccccc3)nc12 | 2.91µM* | -5.7% | 11.2% | 10.9% | 1.46µM* | -7.2%
COc1ccc(CCNC(=O)c2nc3ncccn3n2)cc1OC | 16.4µM* | 1.9% | 12.8% | 5.8% | ? | 71.1%
O=C1NC2(CCN(C(=O)c3ccc4c(c3)OCO4)CC2)COc2ccccc21 | / | / | / | / | / | 48.1%
Cc1ncsc1CCC(=O)N1CCCC(c2nc(-c3ccncc3)ncc2-c2ccccc2)C1 (configuration not stated) | 20.6µM* | / | / | / | 8.6%[9.04 µM] | -16.2%
NC(c1ccccc1)c1csc(Nc2ccc(C(F)(F)F)cn2)n1 (configuration not stated) | 13µM* | / | / | / | ? | ?
Cc1ccc(C)c2c1cc(C)c1nnc(SCC(=O)N3CCCc4ccccc43)n12 | 14.6µM* | 3.7% | -17.0% | ? | ? | 16.5%
CC(Sc1n[nH]c(=O)n1C1CC1)C(=O)c1ccc(F)cc1 (configuration not stated) | / | / | / | / | / | -20.9%
C=CCNC(=O)c1cc(-c2ccc(OCC)cc2)nc2ccccc12 | / | / | / | / | / | 31.0%
Cc1ccc(S(=O)(=O)N2CCOCC2)cc1C(=O)Nc1nc(-c2cccnc2)cs1 | ? | -0.5% | 4.4% | 11.6µM* | -19.3% | 10.0%
SMILES | DT40 TDP1 no CPT | Gal4-VP16 FLuc | RORgamma inh | ELG1 DNA repair | TDP1 cell CPT | 12-LOX inh
CCn1cc(C(=O)N2CC(=O)N(CCc3ccccc3)CC(OCc3cccc(OC)c3)C2)cn1 (configuration not stated) | / | / | / | / | / | -0.9%
c1ccc(-c2nn3c(c2-c2ccnc4cc(OCCN5CCOCC5)ccc24)CCC3)nc1 | / | / | / | / | / | -21.1%[57.4 µM]
COc1ccc(Br)c(Cn2c(C)c(C(=O)N(C)Cc3ccc(F)cc3)sc2=O)c1 | ? | / | / | / | ? | -0.7%
CCNC(=O)CSc1nnc(-c2cc(-c3ccc(Cl)cc3)nc3ccccc23)o1 | -26.1% | ? | 0.199µM* | -29.6% | 25.0% | -12.3%
O=c1c(-c2ccc(F)cc2)nc2cncnc2n1Cc1ccc(F)cc1 | -4.4% | -7.3% | 11.0% | / | -7.8% | 0.0%
CC(C)CCn1c(SCC(=O)N2CC(=O)Nc3ccccc32)nc2scc(-c3cccs3)c2c1=O | ? | -8.5% | 3.1% | 0.2% | -3.7% | 384.4%
Cc1cccc(-n2ncc3c2CCCC3NC(=O)c2ccncc2)c1C (configuration not stated) | 0.231µM* | / | / | / | -6.7% | -6.5%
COc1ccc(S(=O)(=O)Nc2ccc(-n3cccc3)cc2)cc1 | -19.4% | 11.2µM* | 11.2µM* | ? | -2.5% | -25.4%
CCOc1ccc2cc(C#N)c(SCC(=O)N3CCC(C)CC3)nc2c1 | 20.6µM* | / | -2.6%[0.365 µM] | ? | ? | -8.6%
Cc1ccc(C)c(NC(=O)CSc2nccn2-c2cccc(C)c2C)c1 | 20.6µM* | / | / | / | 18.4µM* | 4.6%
COc1ccc(-c2nc(SCC(=O)NC3CCCC3)c(-c3ccc(F)cc3)[nH]2)cc1 | ? | / | / | / | ? | -12.2%
CCC(=O)N1CCCN(S(C)(=O)=O)c2ccccc21 | / | / | / | / | / | 6.2%
O=C(CCN1C(=O)/C(=C\c2ccccc2)SC1=S)N1CCCCC1 | 10.3µM* | -6.1% | 19.7% | ? | 9.2µM* | -0.7%
COc1cc(-c2nc3c4c5c(sc4ncn3n2)CCCC5)ccc1OC(F)F | / | / | / | / | / | 25.8%
CC(C)CNc1nc(C(=O)Nc2ccc(Cn3cncn3)cc2)cs1 | / | / | / | / | / | 17.1%
CN(C)c1ccc(CNC(=O)c2ccc3c(c2)N(C)C(=O)C2CCCCN32)cc1 (configuration not stated) | ? | / | / | / | 18.4µM* | -9.6%
NC(=S)N/N=C/c1ccc(-c2cccc([N+](=O)[O-])c2)o1 | 3.66µM* | 4.47µM* | 1µM* | -24.9% | 5.17µM* | ?
Cc1ccccc1Cn1cnc2ccccc21 | 20.6µM* | ? | ? | -24.8% | 18.4µM* | 0.0%
O=C(NCCc1ccccc1)c1ccc2c(c1)S(=O)(=O)c1cc(Cl)ccc1C2=O | -94.4% | / | / | ? | 20.6µM* | -23.0%
COc1cc2oc3ccccc3c(=O)c2cc1OC | ? | 1.9% | -19.1% | ? | ? | 0.2%
O=C(CSc1nc2ccccc2c(=O)n1CC1CCCO1)Nc1ccc2[nH]c(=O)[nH]c2c1 (configuration not stated) | / | / | / | / | / | -1.0%

Compound activity deposited in PubChem by National Center for Advancing Translational Sciences (NCATS).
